Data taken from PubChem BioAssay (Tox21).
Unmarked numbers belong to inactive results. Results filed as inconclusive are left out. A call without a number means that no potency is given here. The source made the active and inactive calls. Unless noted, calls come from the whole dose curve; as a rule, active = well fitted curve in the direction sought with a large enough effect in the repeat runs; inconclusive = weak or mixed curves; inactive = no such curve, though single readings can be large; an effect the other way counts as inactive or inconclusive.

Assays:
[1] = qHTS assay to identify small molecule antagonists of the estrogen related receptor (ERR) signaling pathway from Tox21 library - cell viability counter screen (AID 1224834); note: nearly all actives have a fitted effect of over 30% in size; note: potency is the fitted concentration of half-maximal effect
Outline: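 Counter screen run in ERR cells (2,000 cells/well): cells pre-incubated 6 h, then treated with compounds for 17.5 h at 37 C. Fluorescence was read 30 min after CellTiter-Fluor addition.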

[2] = target: Luciferin 4-monooxygenase (Photinus pyralis) (UniProt P08659); assay: qHTS assay to identify small molecule inhibitors of firefly luciferase (AID 1224835); note: nearly all actives have a fitted effect of over 25% in size
Sequence of Luciferin 4-monooxygenase (Photinus pyralis) (P08659 whole entry, looked up): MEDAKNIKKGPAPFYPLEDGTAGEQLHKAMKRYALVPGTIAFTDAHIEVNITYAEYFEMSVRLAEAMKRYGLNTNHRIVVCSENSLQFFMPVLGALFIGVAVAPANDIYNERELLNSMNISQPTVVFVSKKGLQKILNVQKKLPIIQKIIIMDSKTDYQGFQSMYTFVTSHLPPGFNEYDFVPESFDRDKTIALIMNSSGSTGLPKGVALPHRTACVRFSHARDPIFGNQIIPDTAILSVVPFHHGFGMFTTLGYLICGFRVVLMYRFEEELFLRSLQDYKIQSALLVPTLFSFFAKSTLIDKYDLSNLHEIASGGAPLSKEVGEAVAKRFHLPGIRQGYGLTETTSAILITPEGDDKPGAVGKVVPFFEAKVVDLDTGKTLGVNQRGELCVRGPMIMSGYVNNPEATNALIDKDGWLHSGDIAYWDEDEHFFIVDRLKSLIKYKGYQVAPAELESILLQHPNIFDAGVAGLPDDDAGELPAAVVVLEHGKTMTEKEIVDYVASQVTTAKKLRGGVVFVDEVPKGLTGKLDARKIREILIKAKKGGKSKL
Outline: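 Inhibition of purified Photinus luciferase is measured by luminescence. Substrate levels (D-luciferin, ATP) sit at their KM values. Each compound is tested in a concentration series.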

[3] = qHTS assay to identify small molecule agonists of the constitutive androstane receptor (CAR) signaling pathway - cell viability counter screen (AID 1224836); note: nearly all actives have a fitted effect of over 45% in size; note: potency is the fitted concentration of half-maximal effect
Outline: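 HepG2 cells stably carrying hCAR and a CYP2B6-2.2kb reporter were plated 4 h, then given compounds at 15 concentrations plus PK11195 (final 0.75 uM). After 23 h at 37 C, viability was read by CellTiter-Fluor fluorescence.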

[4] = qHTS assay to identify small molecule antagonists of the constitutive androstane receptor (CAR) signaling pathway - cell viability counter screen (AID 1224837); note: nearly all actives have a fitted effect of over 45% in size; note: potency is the fitted concentration of half-maximal effect
Outline: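 CITCO at 50 nM final was added alongside compounds (15 concentrations) to double-stable hCAR/CYP2B6-2.2kb HepG2 cells. Following 23 hr at 37 C, cell viability was quantified by CellTiter-Fluor fluorescence intensity.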

[5] = target: Nuclear receptor subfamily 1 group I member 3 (Homo sapiens) (UniProt Q14994); assay: qHTS assay to identify small molecule antagonists of the constitutive androstane receptor (CAR) signaling pathway (AID 1224838); note: nearly all actives have a fitted effect of over 40% in size
Sequence of Nuclear receptor subfamily 1 group I member 3 (Homo sapiens) (Q14994 whole entry, looked up): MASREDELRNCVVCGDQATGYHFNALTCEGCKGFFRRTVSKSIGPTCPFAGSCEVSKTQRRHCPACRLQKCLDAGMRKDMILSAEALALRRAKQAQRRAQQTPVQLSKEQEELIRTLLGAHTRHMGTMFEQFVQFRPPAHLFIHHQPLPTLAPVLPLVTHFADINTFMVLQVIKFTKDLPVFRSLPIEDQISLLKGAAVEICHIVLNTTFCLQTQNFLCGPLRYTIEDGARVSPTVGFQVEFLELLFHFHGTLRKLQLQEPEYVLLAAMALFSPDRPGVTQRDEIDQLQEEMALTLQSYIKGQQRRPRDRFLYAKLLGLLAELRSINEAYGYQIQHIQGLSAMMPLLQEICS
Outline: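 Inhibition of CITCO-driven (50 nM final) CYP2B6 reporter expression is measured in HepG2 cells stably carrying hCAR. Fifteen compound concentrations are applied for 24 h at 37 C, followed by luciferase luminescence.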

[6] = target: Nuclear receptor subfamily 1 group I member 3 (Homo sapiens) (UniProt Q14994); assay: qHTS assay to identify small molecule agonists of the constitutive androstane receptor (CAR) signaling pathway (AID 1224839); note: nearly all actives have a fitted effect of over 15% in size; note: potency is the fitted concentration of half-maximal effect
Outline: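 HepG2 cells stably expressing hCAR and a CYP2B6-2.2kb luciferase reporter were treated with compounds at 15 concentrations plus 0.75 uM PK11195 (final) for 24 h at 37 C; luminescence was read after ONE-Glo addition.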

[7] = qHTS assay to identify small molecule antagonists of the estrogen related receptor signaling pathway with the pleiotropic PPARgamma coactivator (PGC) from Tox21 10K library - cell viability counter screen (AID 1224840; active = well fitted cell-killing curve with a large enough effect in the repeat runs, not every such curve was filed as active; note: nearly all actives have a fitted effect of over 40% in size)
Outline: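 Readout: fluorescence intensity from CellTiter-Fluor after 30 min at 37 C/5% CO2. Preceded by 17.5 h treatment of PGC/ERR cells with DMSO-dissolved compounds, added 6 h post-seeding.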

[8] = qHTS assay to identify small molecule antagonists of the estrogen related receptor signaling pathway with the pleiotropic PPARgamma coactivator (PGC) from Tox21 10K library (AID 1224841; call rule not given here; note: actives are mostly falling curves and most rising ones were filed inactive; nearly all actives have a fitted effect of over 50% in size)
Outline: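 One-Glo luminescence, measured after half an hour at room temperature, quantified reporter output of PGC/ERR cells. These had been plated at 2,000 per well, incubated 6 h, dosed with compounds in DMSO, then kept 18 h at 37 C.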

[9] = qHTS assay to identify small molecule agonists of the estrogen related receptor signaling pathway with the pleiotropic PPARgamma coactivator (PGC) from Tox21 10K library (AID 1224842); note: nearly all actives have a fitted effect of over 15% in size
Outline: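 Luminescence from One-Glo (30 min, room temperature) measured after PGC/ERR cells had 18 h at 37 C with pinned compound (23 nL in DMSO). Cells had been seeded at 2,000 per well and pre-incubated 6 h.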

[10] = target: Thyrotropin receptor (Homo sapiens) (UniProt P16473); assay: qHTS assay to identify small molecule agonists of the thyroid stimulating hormone receptor (TSHR) signaling pathway (AID 1224843; calls by dose curve; note: nearly all actives have a fitted effect of over 45% in size)
Sequence of Thyrotropin receptor (Homo sapiens) (P16473 whole entry, looked up): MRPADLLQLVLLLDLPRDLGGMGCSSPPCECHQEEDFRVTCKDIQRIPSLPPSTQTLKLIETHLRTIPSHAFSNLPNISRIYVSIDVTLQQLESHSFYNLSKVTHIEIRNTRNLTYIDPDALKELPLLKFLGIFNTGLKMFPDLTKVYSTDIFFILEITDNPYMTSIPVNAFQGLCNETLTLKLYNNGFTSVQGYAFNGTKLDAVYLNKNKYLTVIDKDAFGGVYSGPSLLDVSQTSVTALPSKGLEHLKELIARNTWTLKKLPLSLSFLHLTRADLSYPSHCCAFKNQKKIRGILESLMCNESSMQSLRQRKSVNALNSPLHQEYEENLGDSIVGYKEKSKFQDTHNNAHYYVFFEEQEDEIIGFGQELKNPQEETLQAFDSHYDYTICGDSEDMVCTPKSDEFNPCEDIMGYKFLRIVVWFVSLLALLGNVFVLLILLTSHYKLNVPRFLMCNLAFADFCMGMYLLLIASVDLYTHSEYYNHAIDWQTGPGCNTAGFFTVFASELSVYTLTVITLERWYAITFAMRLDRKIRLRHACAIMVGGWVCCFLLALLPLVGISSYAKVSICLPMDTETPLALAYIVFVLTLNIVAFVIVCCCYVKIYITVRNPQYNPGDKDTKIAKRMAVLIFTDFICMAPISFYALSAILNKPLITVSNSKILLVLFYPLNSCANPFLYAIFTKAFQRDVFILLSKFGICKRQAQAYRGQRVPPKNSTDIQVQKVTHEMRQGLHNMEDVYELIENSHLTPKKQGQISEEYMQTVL
Outline: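 Agonist activity read as cAMP rise via d2/cryptate HTRF competition, 1 h room-temperature detection, in HEK293 cells expressing TSHR. Fifteen-point titrations, each run in triplicate, with a 30 min room-temperature incubation beforehand.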

[11] = qHTS assay to identify small molecule agonists of the hypoxia (HIF-1) signaling pathway - cell viability counter screen (AID 1224844; calls by dose curve; note: nearly all actives have a fitted effect of over 50% in size)
Outline: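 In this counter screen, HRE-bla ME-180 cell viability after 17 hrs of compound exposure at 37C was read by CellTiter-Glo luminescence, multiplexed with the beta-lactamase reporter measurement.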

[12] = qHTS assay to identify small molecule agonists of H2AX (AID 1224845; active = well fitted activation curve with a large enough effect in the signal ratio in the repeat runs, not every such curve was filed as active; the % refers to the signal ratio)
Outline: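 Phospho-H2AX Ser139 measured by HTRF (ex 320 nm; em 665 and 620 nm) after 24 hr antibody incubation. Compounds, 15 concentrations, 0.76% DMSO, were applied to CHO-K1 cells for 3hr at 37C before lysis.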

[13] = qHTS assay to identify small molecule agonists of H2AX - cell viability counter screen (AID 1224847; calls by dose curve; note: top concentration of the series differs between compounds; nearly all actives have a fitted effect of over 30% in size)
Outline: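 Wild-type CHO-K1 cells (10% FBS medium) were plated overnight at 37C, exposed to compounds at 15 concentrations for 3 hr at 37C (0.76% DMSO final), and viability was read as CellTiter-Glo luminescence after 30 min at room temperature.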

[14] = qHTS assay to identify small molecule antagonists of the estrogen related receptor (ERR) signaling pathway from Tox21 library (AID 1224848); note: nearly all actives have a fitted effect of over 50% in size
Outline: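 Luciferase luminescence (ONE-Glo, 30 min room temperature) was the read-out. Cells of the NTP-supplied ERR line, 2,000 per well, were given 6 h at 37 C before compound addition in DMSO and 18 h exposure at 37 C.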

[15] = qHTS assay to identify small molecule agonists of the estrogen related receptor (ERR) signaling pathway from Tox21 library (AID 1224849; calls by dose curve; note: nearly all actives have a fitted effect of over 15% in size); conditions: ERR reporter cell line, ONE-Glo luciferase, 18 h; at 92.4 µM (top of the series) unless noted
Outline: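 Luciferase activity in ERR pathway reporter cells served as the agonist readout; exposure lasted 18 h at 37 C, with ONE-Glo detection after 30 min at room temperature.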

[16] = qHTS RealTime-Glo MT Cell Viability Assay in HepG2 cells - 24 hour (AID 1224867); note: nearly all actives have a fitted effect of over 50% in size
Outline: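 Luminescence read-out: viable HepG2 cells reduce a prosubstrate to a NanoLuc substrate, giving a signal proportional to live cell number. Reads taken at 0, 8, 16, 24, 32 and 40 h of compound exposure at 37 C.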

[17] = qHTS RealTime-Glo MT Cell Viability Assay in HEK293 cells - 32 hour (AID 1224868)
Outline: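 Nonlytic real-time viability readout: viable cells convert prosubstrate to NanoLuc substrate, giving luminescence proportional to live cell number. HEK293, 600 cells/well, compound added after 5 h, continuous culture at 37 C.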

[18] = A CellTox Green Cytotoxicity Assay to monitor cytotoxicity in HEK293 cells - 0 hour (AID 1224869); note: nearly all actives have a fitted effect of over 50% in size
Outline: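 Real-time, in one plate: 600 HEK293 cells/well with dead-cell DNA dye, pinned compound after 5 h, 37 C incubation over 40 h; viable cells give no appreciable fluorescence.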

[19] = qHTS assay to identify small molecule agonists of the hypoxia (HIF-1) signaling pathway (AID 1224846; active = well fitted activation curve with a large enough effect in the signal ratio in the repeat runs, not every such curve was filed as active; the % refers to the signal ratio)
Outline: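 ME-180 HRE-bla reporter cells; compounds in DMSO, 17 h at 37C; read-out beta-lactamase via CCF4-AM FRET.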

[20] = qHTS assay to identify small molecule agonists of the estrogen related receptor signaling pathway with the pleiotropic PPARgamma coactivator (PGC) (AID 1224823)
Outline: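 Compounds dissolved in DMSO are added by pin tool to PGC/ERR cells that have settled for 6 h, and incubation continues 18 h at 37 C. Reporter output is measured as One-Glo luminescence.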

For `C=C1CC/C=C(\C)CC[C@@H]2[C@@H]1CC2(C)C`, the Potency [1] was “inactive”, the Potency [2] was “inactive” and the Potency [3] was “inactive”. The Potency [4] was “inactive”, the outcome [5] was “inactive” and the Potency [6] was “inactive”. For the same compound, the outcome [7] was “inactive”, the Potency [8] was “inactive” and the outcome [9] was “inactive”. For the same compound, the Potency [10] was “inactive”, the outcome [11] was “inactive” and the outcome [12] was “inactive”. The Potency [13] was “inactive”, the Potency [14] was “inactive” and the activity change, positive = activation [15] was 0.265%. For the same compound, the outcome [16] was “inactive”, the Potency [17] was “inactive” and the outcome [18] was “inactive”.
For `COc1ccc(Br)c(C)c1`, the Potency [1] was “inactive”, the Potency [2] was “inactive” and the Potency [3] was “inactive”. For the same compound, the Potency [4] was “inactive”, the outcome [5] was “inactive” and the Potency [6] was “inactive”. For the same compound, the outcome [7] was “inactive”, the Potency [8] was “inactive” and the outcome [9] was “inactive”. The Potency [10] was “inactive”, the outcome [11] was “inactive” and the outcome [12] was “inactive”. For the same compound, the outcome [19] was “inactive”, the Potency [13] was “inactive” and the Potency [14] was “inactive”. The activity change, positive = activation [15] was -0.068%, the outcome [16] was “inactive” and the Potency [17] was “inactive”. For the same compound, the outcome [18] was “inactive”.
In the case of `CC(C)(C)c1cc(CCC(=O)NN)cc(C(C)(C)C)c1O`, the Potency [1] is reported as “inactive”, the Potency [2] is reported as “inactive” and the Potency [3] is reported as “inactive”. For the same compound, the Potency [4] was “inactive”, the outcome [5] was “inactive” and the Potency [6] was 30.6 µM (active). The outcome [7] was “inactive”, the Potency [8] was “inactive” and the outcome [9] was “inactive”. The Potency [10] was “inactive”, the outcome [11] was “inactive” and the outcome [12] was “inactive”. The outcome [19] was “inactive”, the Potency [14] was “inactive” and the activity change, positive = activation [15] was -9%. The outcome [16] was “inactive”, the Potency [17] was “inactive” and the outcome [18] was “inactive”.
In the case of `Cc1cccc(C)c1OCC(C)N` (stereo unspecified), the outcome [20] is reported as “inactive”, the Potency [2] is reported as “inactive” and the Potency [4] is reported as “inactive”. For the same compound, the Potency [6] was “inactive”, the outcome [7] was “inactive” and the Potency [8] was “inactive”. The outcome [9] was “inactive”, the Potency [10] was “inactive” and the outcome [11] was “inactive”. For the same compound, the outcome [12] was “inactive”, the Potency [13] was “inactive” and the Potency [14] was “inactive”. For the same compound, the activity change, positive = activation [15] was -2% [at 42.5 µM], the outcome [16] was “inactive” and the Potency [17] was “inactive”. The outcome [18] was “inactive”.
For `COc1ccc2c(c1OC)C(=O)O[C@@H]2[C@H]1c2c(cc3c(c2OC)OCO3)CCN1C`, the outcome [20] was “inactive”, the Potency [1] was 11.9 µM (active) and the Potency [2] was “inactive”. For the same compound, the Potency [3] was 8.41 µM (active), the Potency [4] was 10.6 µM (active) and the outcome [5] was “inactive”. For the same compound, the Potency [8] was “inactive”, the outcome [9] was “inactive” and the Potency [10] was “inactive”. For the same compound, the outcome [11] was “inactive”, the outcome [12] was “inactive” and the Potency [13] was “inactive”. For the same compound, the Potency [14] was “inactive”, the activity change, positive = activation [15] was -16% [at 42.5 µM] and the outcome [16] was “inactive”. For the same compound, the outcome [18] was “inactive”.
With `CN1CCN(CC(=O)N2c3ccccc3C(=O)Nc3cccnc32)CC1` the outcome [20] was “inactive”, the viability change, negative = cytotoxic [1] was 2.62% [at 8.39 µM] and the activity change, negative = inhibition [2] was 1.23% [at 10.5 µM]. The viability change, negative = cytotoxic [3] was -1.77% [at 8.39 µM], the activity change, negative = cytotoxicity [4] was 7.37% [at 8.39 µM] and the activity, negative = inhibition [5] was -1.39% [at 8.39 µM]. It also gave an activation [6] of -1% [at 8.39 µM], a viability change, negative = cytotoxic [7] of 8.41% [at 8.39 µM] and an activity, negative = inhibition [8] of 2.2% [at 8.39 µM]. For the same compound, the activation [9] was 0.61% [at 8.39 µM], the activation [10] was 3.54% [at 8.39 µM] and the activity change, negative = cytotoxicity [11] was 0.9% [at 6.97 µM]. It also gave an activation (H2AX phosphorylation) [12] of 2.24% [at 14 µM], an activity change, negative = cytotoxicity [13] of -0.342% [at 14 µM] and an activity, negative = inhibition [14] of 0.334% [at 8.39 µM]. For the same compound, the activity change, positive = activation [15] was -0.263% [at 8.39 µM], the activity change, negative = cytotoxicity [16] was 0.294% [at 6.97 µM] and the activity change, negative = cytotoxic [17] was 5.96% [at 6.97 µM]. The cytotoxicity [18] was 1.41% [at 6.97 µM].
